Source: PubChem BioAssay (National Center for Advancing Translational Sciences (NCATS))
Sampled rows, rich in hits. Any-hit rate of the full collection: about 2.9%.
D3 ag = agonists of human D3 dopamine receptor. P35462. D3R DiscoveRx beta-arrestin cells, luminescence, 90 min. max activation, %. 0.58% of 410,000 active; in the data active means max activation above about 30%; further: 0% is about no effect
Target sequence (P35462 whole entry, looked up): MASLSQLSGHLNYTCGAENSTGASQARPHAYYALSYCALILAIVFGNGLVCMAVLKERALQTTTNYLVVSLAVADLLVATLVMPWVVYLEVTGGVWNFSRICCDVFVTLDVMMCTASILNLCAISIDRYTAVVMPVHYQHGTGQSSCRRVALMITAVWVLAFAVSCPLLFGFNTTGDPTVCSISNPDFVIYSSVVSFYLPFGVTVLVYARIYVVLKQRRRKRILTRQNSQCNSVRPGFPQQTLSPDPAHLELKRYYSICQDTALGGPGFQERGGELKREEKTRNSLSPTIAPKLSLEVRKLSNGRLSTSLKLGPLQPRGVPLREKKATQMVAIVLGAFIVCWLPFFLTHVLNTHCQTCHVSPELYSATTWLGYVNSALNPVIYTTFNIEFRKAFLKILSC
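Cells at 1500/well, incubated overnight, then treated with pinned compounds (dopamine as control) for 90 min at 37 degrees C. DiscoveRx reagent added for 30 - 60 minutes at room temperature; luminescence read.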
a7 integrin act = integrin-mediated muscular dystrophy alleviation activation; alpha7betagal myoblasts, beta-gal FDG fluorescence, 48 h; Potency, µM (titrated, usually from 38.3 µM), inactives show at the top dose activation, actives largely listed as activators; 0.064% of 350,000 active; AID 624291; active means well fitted activation curve with a large enough effect; inconclusive means small, poorly fitted or top-dose-only effect; inactive means no such curve, though single readings can be large or run the other way;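 further: potency means the concentration at half of the fitted maximal effect; 100% = response of the positive control SU9516; nearly all actives have a fitted effect of over 60% in size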
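alpha7betagal+/- myoblasts (passage 13, 250/well) treated 48 h at 37C with compounds at 1:260 dilution of DMSO stock. Lysed, then beta-galactosidase activity read as FDG fluorescence (ex 480/em 540) after 30 min, with pre-read for autofluorescence.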
DRD3 antagonist = antagonists of human D3 dopamine receptor; D3R cells, DiscoveRx beta-arrestin luminescence, antagonist mode; active compounds read low; max response, negative = inhibition, %; 2.5% of 360,000 active; in the data active means max response below about -50%; inconclusive means no clear call, values can overlap the other calls; further: on the % scale 0 is the no-effect control and ±100 the full control effect
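Cells plated overnight at 1500 cells/well, then exposed to library compounds with dopamine controls for 90 minutes at 37 degrees C. DiscoveRx reagent added for 30–60 minutes at room temperature; luminescence read, quantitative HTS format.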
* hit, by the source's call; ? = inconclusive; · = not tested or not shown; [ ] = another dose, or the depositor's remark.

SMILES	D3 ag	a7 integrin act	DRD3 antagonist
COc1ccc(N2CCN(CCNC(=O)c3ccc4nc5ccccc5c(=O)n4c3)CC2)cc1	2.8	-17.4%	13.4
Cc1ccccc1CCNC(=O)c1ccc(Cl)c(S(=O)(=O)N2CC(C)OC(C)C2)c1 (centres undefined)	3.8	-47.4%	2.6
Cc1cc(Sc2nc(N)ncc2[N+](=O)[O-])ncn1	-7.4	-68.4%	-60.2*
Cc1nc2ccc(C(=O)O)cc2c2c1CC(CN)O2 (centres undefined)	2.9	?	20.6
COc1ccc(NC(=O)NCc2ccccc2F)cc1OC	4.5	4.0%	6.0
COc1ccc(CCN2C(=O)C3C4C=CC(C5CC45)C3C2=O)cc1OC (centres undefined)	4.4	11.9%	-0.9
CCC1CCc2sc(C(=O)O)cc2C1 (centres undefined)	-0.2	-8.3%	24.3
CN(C)CC/C=C1\c2ccccc2Sc2cc(F)c(Cl)cc21	-41.5	-33.9%	-81.1*
CC(=O)Nc1ccccc1NC(=O)C/C(C)=N/NC(=O)c1ccc([N+](=O)[O-])c(Cl)c1	-5.5	-14.4%	-58.0*
Cc1ccc(NS(=O)(=O)c2ccc(C(=O)NC3CCN(Cc4ccccc4)CC3)cc2)cc1	-4.3	-51.5%	-68.4*
CC1=NN(c2nc(-c3ccc(C)cc3)cs2)C(=O)C1N=Nc1cccc(O)c1 (centres undefined)	-8.7	?	3.7
c1c(C2CCCCC2)n[nH]c1CN1CCCCC1	-8.1	8.1%	-72.9*
CCn1c2ccccc2c2cc(NC(=O)COC(=O)c3cc(OC)c(OC)cc3OC)ccc21	54.2*	-19.9%	22.4
COc1ccc(Cl)cc1C(=O)NNC(=O)CSc1nnc2ccccn12	-12.6	6.4%	-25.9
CC(=O)Nc1cccc(C(=O)Nc2cccc3ncccc23)c1	-0.3	-26.1%	13.6
Cc1ccc(S(=O)(=O)N2CCCCC2)cc1NC(=O)C1CC(=O)N(Cc2ccccc2)C1 (centres undefined)	-24.5	-22.0%	1.5
CS(=O)(=O)c1ccc(C(=O)OCc2nnc(-c3ccc(Cl)cc3)o2)cc1[N+](=O)[O-]	-12.4	-60.0%	-54.8*
Cc1ccc(C2CC2c2n[nH]c(=S)n2-c2ccc(C)cc2)cc1 (centres undefined)	-25.0	1.5%	-7.7
CN(CC(=O)Nc1ccc(OC(F)(F)F)cc1)C(=O)/C=C/c1ccco1	-7.5	-11.7%	?
c1ccc(COc2ccc(OCCCCN3CCCC3)cc2)cc1	-17.0	0.0%	-13.7
C#CC(=O)N(c1ccc(OC)cc1OC)C(C(=O)NC1CCCC1)c1cccs1 (centres undefined)	-6.6	-68.1%	-50.7*
CCOc1ccc(Cc2noc3c2C(=O)CC(C)(C)C3)cc1OCC	1.2	-18.4%	6.0
N#Cc1ccc(NC(=O)CN2CCN(c3ccccn3)CC2)cc1	48.7*	?	11.6
COc1ccccc1N1CCN(C(=O)C2CCCN(c3ncnc4c3nc3n4CCCCC3)C2)CC1 (centres undefined)	0.3	24.8%	42.6
Cc1ccc(-c2csc(N3CCN(c4cc5c(cc4Cl)nc(-c4ccncc4)n5CCN4CCCCC4)CC3)n2)cc1	-17.8	-8.4%	0.0
SMILES	D3 ag	a7 integrin act	DRD3 antagonist
COc1cc(/C=C2\SC(=O)N(c3ccc(Cl)cc3)C2=O)cc([N+](=O)[O-])c1O	-21.8	4.5%	-69.9*
COc1ccc(C2CC(=O)Oc3c(C(CCN4CCN(c5ccccc5)CC4)c4ccc(N(C)C)cc4)c(OC)cc(OC)c32)cc1 (centres undefined)	-47.1	3.0%	-84.1*
CCCCn1nnnc1SCC(=O)NCc1ccccc1	-2.8	-20.8%	-54.8*
O=C1C(C=Nc2ccccc2O)=C(O)c2ccccc21	-7.9	-22.4%	-16.8
O=C(CCN1CCN(c2ccc([N+](=O)[O-])cc2)CC1)c1ccc(Cl)cc1	-9.3	-52.2%	-16.5
COc1ccc(S(=O)(=O)NCCc2csc3nc(-c4ccc(Cl)cc4)nn23)cc1C	0.6	·	·
COc1ccc(CNC(=O)COC(=O)Cc2ccc(Cl)cc2Cl)cc1	12.5	13.6%	-80.0*
CC(=O)Nc1ccc(NC(=O)c2ccc(CN3CCc4ccccc4C3)cc2)cc1	-13.1	0.0%	-54.6*
COc1cc(Cl)c(C)cc1NC(=O)CN1CCN(C(=O)C2CC2)CC1	2.6	-16.8%	-7.4
CCOc1ccccc1N(CC(=O)NCCSCc1ccco1)S(=O)(=O)c1ccccc1	-4.2	21.8%	-16.4
COc1ccccc1NS(=O)(=O)c1cccc(C(=O)NCC(c2ccco2)N2CCCCC2)c1 (centres undefined)	-31.3	9.2%	-16.5
Cc1ccc(S(=O)(=O)NCc2cn3c(C)csc3n2)cc1	3.2	17.8%	18.3
CNc1cncc(-c2ccc(O)cc2)n1	6.7	·	9.8
COc1cc(C(O)c2nc(-c3ccc(F)cc3OC)cs2)ccc1F (centres undefined)	8.7	·	8.7
CC(=O)Nc1ccc(NS(=O)(=O)c2ccc3c(c2)n(C)c(=O)n3C)cc1	1.0	12.0%	2.6
CCc1nc2c(OCc3ccc(C(=O)OC)cc3)cccn2c1N(C)C(=O)c1ccc(OC)cc1	-1.3	·	-26.1
O=C(NCCN1CCC(n2c(=O)[nH]c3ccccc32)CC1)c1ccc(F)cc1Cl	-16.5	·	-76.6*
COc1ccc(C(=O)c2c(C)c3cc(C)ccc3n2CC(O)CN2CCOCC2)cc1 (centres undefined)	-15.6	-3.2%	-24.2
Oc1ccc(-c2csc(-c3cccnc3)n2)c(O)c1	-0.9	0.0%	5.8
Cc1ccc(C)c(OCC(=O)N2CCc3ccccc3C2)c1	-3.9	?	0.2
CC(=O)Nc1ccc(/C(N=Nc2ccccc2)=N/N=C(N)N)cc1	-9.0	23.3%	-2.1
OCC1(Cc2ccc(Cl)cc2)CCN(CC2CC=CCC2)CC1 (centres undefined)	-17.9	-43.7%	?
O=C1C2C3C=CC(C3)C2C(=O)N1/N=C/c1cc(Br)cc([N+](=O)[O-])c1O (centres undefined)	-16.9	-4.1%	-68.3*
Cc1ccc(C(C)C)c(OCC(O)CN2CCc3ccccc3C2)c1 (centres undefined)	-15.6	-50.8%	?
CC(=O)CC1c2ccccc2C=C(c2ccsc2)N1c1ccc(-c2cccs2)cc1 (centres undefined)	-2.0	·	-3.4
SMILES	D3 ag	a7 integrin act	DRD3 antagonist
CCC1C(=O)NCCN1C(=O)CCc1nnc(CCc2ccc(OC)cc2)o1 (centres undefined)	-6.0	5.2%	-1.2
CC1(C)Oc2ccc(C(=O)NC3CCCC3)cc2N(CC(=O)NC2CCCC2)C1=O	-5.4	9.7%	-75.8*
N#CC1(NC(=O)CSc2nnc(C3CC3)n2C2CC2)CCCCC1	-11.0	-10.2%	-27.0
O=C(Nc1scc(-c2ccc(Br)cc2)c1C(=O)O)c1ccccc1F	8.0	13.9%	12.2
O=C(/C=C/c1ccc(Cl)cc1)c1ccc([N+](=O)[O-])o1	-38.3	-38.1%	-101.0*
CC1CCC(C(C)C)C(OC(=O)Cn2c(-c3ccccc3)[n+](C)c3ccccc32)C1 (centres undefined)	-20.7	-8.6%	-18.6
COc1ccc(NS(=O)(=O)c2cc(NC(=O)[C@H](C)NC(N)=O)ccc2N2CCCC2)cc1	-1.5	1.3%	-1.4
CCN(CC)c1nc(Oc2ccc(=O)[nH]n2)nc(N2CCOCC2)n1	-3.0	-14.2%	8.4
Cc1ccc(NC2=C(N3CCCCC3)C(=O)c3ccccc3C2=O)cc1	-12.1	-45.6%	-62.6*
CCc1c(C)sc2c1CCN(C(=O)Nc1cc(OC)c(OC)c(OC)c1)C2c1ccccc1 (centres undefined)	1.2	·	·
O=C(c1ccc(S(=O)(=O)N2CCOCC2)cc1)N1CCN(c2cccc(Cl)c2)CC1	10.1	-23.9%	-68.9*
Cc1ccc(-c2cc(C(F)(F)F)c(C#N)c(SCC(=O)Nc3ccccc3F)n2)cc1	-11.1	·	·
C=CCOC(=O)c1cn(CC)c2nc(C)ccc2c1=O	6.0	-20.0%	-3.6
CC(C)CCNC(=O)C1CCN(c2nc3ccccc3o2)CC1	5.2	14.6%[7.66 µM]	5.1
